Hits are enriched below; roughly 6.2% of the tested compounds scored in any of these assays.
KB-V1 MDR tox: qHTS assay for MDR1-selective chemotherapeutics: Primary screen using the drug-selected MDR subline cells KB-V1; 400,000 tested, 3.4% active; KB-V1 MDR cells viability, CellTiter-Glo, 72 h; Potency, µM (doses to about 46.1 µM), usual class: cytotoxic; also: % is scaled to controls: 0 for no effect and ±100 for the full control effect; nearly all actives have a fitted effect of over 60% in size
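Compound-treated KB-V1 multidrug-resistant cells, 72 h, 37 degrees C; viability by CellTiter-Glo. Fitted qHTS curves give the values.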
KB-3-1 tox: qHTS assay for MDR1-selective chemotherapeutics: Primary screen using the parental adenocarcinoma cell KB-3-1; KB-3-1 viability, CellTiter-Glo ATP luminescence, 72 h; Potency, µM (highest dose often 46.1 µM), actives largely listed as cytotoxic; 400,000 tested, 1.4% active; AID 1347075, 2019; also: % is scaled to controls: 0 for no effect and ±100 for the full control effect; nearly all actives have a fitted effect of over 60% in size
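Luminescent ATP read-out (CellTiter-Glo) measures survival of drug-naive KB-3-1 cells after 72 h compound exposure at 37 °C. Titration series was screened from lowest to highest concentration, with DMSO vehicle plates as background controls.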
HT1080 IDH1KD tx: qHTS for induction of synthetic lethality in tumor cells producing 2HG: qHTS for the HT-1080-IDH1KD cell line. HT-1080 IDH1 knockdown viability, ATP luminescence, 48 h. Potency, µM (highest dose often 46.1 µM), for the others: at the top dose activity, negative = toxicity, actives largely listed as cytotoxic. 360,000 tested, 2% active;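 also: 0% = DMSO wells and -100% = cell-free medium wells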
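Using the IDH1-knockdown HT-1080 line run in the same batch and compound series as the NT line, viability after 48 h at 37 °C was determined by CellTiter-Glo luminescence and expressed as % activity.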
ATXN2 expr inh: Primary qHTS for Inhibitors of ATXN expression; HEK-293 ATXN2-luciferase reporter, luminescence, 24 h; Potency, µM (top dose mostly 57 µM), inactives show top-dose activity change, negative = inhibition, usual class: inhibitors; 360,000 tested, 0.72% active; AID 1745845, 2022; also: % is scaled to controls: 0 for no effect and ±100 for the full control effect; nearly all actives have a fitted effect of over 55% in size
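ATXN2-luciferase reporter cells (luciferase flanked by upstream and downstream ATXN2 gene portions) were treated 24 h at 37 °C with compounds at up to 57 uM. SteadyGlo luminescence gave expression; GF-AFC fluorescence gave viability.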
HT1080-NT tox: qHTS for induction of synthetic lethality in tumor cells producing 2HG: qHTS for the HT-1080-NT fibrosarcoma cell line; HT-1080-NT fibrosarcoma viability, CellTiter-Glo ATP luminescence, 48 h; Potency, µM (titrated, usually from 46.1 µM), inactives show top-dose activity, negative = less viability, most hits filed as cytotoxic; 360,000 tested, 1.6% active; AID 686970, 2013;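 also: NT is the 2HG producing partner of a matched IDH1 knockdown line; 0% = DMSO-treated cells and -100% = media-only wells without cells; nearly all actives have a fitted effect of over 55% in size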
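Viability by CellTiter-Glo luminescence after 48 h compound exposure at 37C of HT-1080-NT cells (750/well, RPMI, 5% FBS). % activity scaled between DMSO wells and medium-only wells, then curve-fitted and categorized by curve class.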
ATXN viability: Viability Counterscreen for Primary qHTS for Inhibitors of ATXN expression. S2 cells (HEK-293 line with an ATXN2-luciferase reporter) viability, CellTiter-Fluor protease fluorescence, 24 h. Potency, µM (doses to about 56.7 µM), hits mostly cytotoxic. 400,000 tested, 0.49% active. AID 651635, 2014; also: nearly all actives have a fitted effect of over 40% in size
Numbers without * were called inactive; i = inactive; ? = inconclusive; nt = no result shown; ! = a repeat was not active; [ ] = remark or other dose. Calls follow the shape of the dose curve; as a rule, active = well fitted curve in the direction sought with a large enough effect; inconclusive = small, poorly fitted or top-dose-only effect, or another doubt; inactive = no such curve, though single readings can be large; an effect the other way counts as inactive or inconclusive. Potency is read from the fitted curve at half-maximal effect.

SMILES	KB-V1 MDR tox	KB-3-1 tox	HT1080 IDH1KD tx	ATXN2 expr inh	HT1080-NT tox	ATXN viability
CCOC(=O)c1sc2ccc(S(=O)(=O)N3CCCCC3)cc2c1N	?	23µM*	?	?	?	?
COc1cccc(NC(=O)Cn2c(=O)n(-c3cccc(OC)c3)c(=O)c3c4c(sc32)CCCC4)c1	i	i	nt	0%	nt	?
CN1CCN(C(=O)CCN2C(=O)/C(=C/c3cccc(Br)c3)SC2=S)CC1	i	?	?	88%	15µM*	?
O=C(N=Nc1c(O)[nH]c2ccc(Br)cc12)c1cc(-c2cccs2)nc2ccccc12	?	?	13µM*	11µM*	?	10µM*
COc1ccc(N=Nc2c(C)[nH][nH]c2=O)cc1	23µM*	?	-10%	6%[11.3 µM]	-3%	i
O=S(=O)(NCc1c(Cl)cccc1Oc1ccccc1)c1ccc(F)cc1	i	16µM*	3%	nt	-2%	i
CCC(C(=O)Nc1nnc2n1CCS2)c1ccccc1 (stereo not given)	?	i	nt	4%	nt	i
Cc1cc(C)c2nc(C(F)(F)F)nc(N3CCN(C(=O)c4ccco4)CC3)c2c1	12µM*	i	0%	-22%	-10%	i
O=c1c(N2CCN(c3ccccc3)CC2)csc2ccc(Cl)cc12	i	i	nt	2%	nt	i
COCCOC(=O)C1=C(C)N(Cc2ccccc2)C(=O)NC1c1ccc(OC)cc1 (stereo not given)	13µM*	i	-10%	-23%	-17%	i
COc1cccc2cc(-c3nc4sc(C(=O)Nc5ccc(F)cc5F)c(C)c4c(=O)[nH]3)c(=O)oc12	i	i	nt	nt	nt	nt
CCOc1ccc(CCNC(=O)c2ccc3c(c2)N(Cc2ccccc2)C(=O)c2ccccc2S3=O)cc1OCC (stereo not given)	i	?	nt	0%	nt	i
CCCCNC(=O)CO/N=C(\C)c1cc2ccccc2o1	16µM*	i	5%	16%	5%	i
COC1(C(F)(F)F)NC(=O)N(c2ccc(F)cc2)C1=O (stereo not given)	i	i	nt	5%	nt	i
O=C(c1cnc2c(c1)COc1ccccc1-2)c1ccccc1O	i	?	nt	10%	nt	?
COc1ccccc1Cc1c(C2CCCCC2)nc2ccc(Cl)cn12	i	?	?	?	?	?
O=C(CCl)c1ccc2c(c1)CCCC2	i	i	nt	nt	nt	nt
COc1ccccc1NC(=O)N1CCC(c2nc3cc(C)c(C)cc3[nH]2)CC1	9.2µM*	1.6µM*	5.8µM*	-2%	5.8µM*	i
Cc1ccc(Nc2c(-c3cccs3)nc3nc(C)cc(C)n23)cc1	i	i	nt	nt	nt	nt
Cn1cc(S(=O)(=O)c2ccc(Cl)cc2)c(=O)c2cc(F)c(N3CCCCCC3)cc21	i	i	nt	nt	nt	nt
CCCCCCn1c(CN2CCN(Cc3ccccc3)CC2)nc2c1c(=O)n(C)c(=O)n2C	18µM*	?	0%	-26%	0%	?
COCC(C)n1c(C)cc(C(=O)COC(=O)c2cccn2C)c1C (stereo not given)	i	i	-12%	18µM*	-11%	i
Cc1cccc(Nc2nnc(SCC(=O)Nc3ccccc3[N+](=O)[O-])s2)c1C	?	i	-25%	8%	-17%	i
COc1ccc(Cl)cc1NC(=O)c1cccc([N+](=O)[O-])c1O	21µM*	12µM*	?	?	?	?
C=C(/C=C/c1ccc(N(C)C)cc1)c1nc2ccccc2s1	?	i	nt	nt	nt	nt
SMILES	KB-V1 MDR tox	KB-3-1 tox	HT1080 IDH1KD tx	ATXN2 expr inh	HT1080-NT tox	ATXN viability
COc1ccc(-n2ncc(C(=O)N3CCN(C4CCCCC4)CC3)c2C2CCN(C(=O)OC(C)(C)C)CC2)cc1	i	i	nt	nt	nt	nt
N#Cc1ccc(C(=O)N(Cc2ccco2)Cc2cccs2)cc1	i	i	nt	nt	nt	nt
Nc1c(Cl)cc(C2=NCCn3nc4ccccc4c32)cc1Cl	21µM*	6.5µM*	-7%	-8%	-11%	i
O=C(c1ccccc1)c1c[nH]cc1-c1ccccc1	i	i	-15%	2%	4%	i
COc1ccc(C2=CC(=O)OC(C)(c3ccccc3)O2)cc1 (stereo not given)	16µM*	i	-26%	-1%	-16%	i
COc1ccc(NC(=O)C2CCCCN2S(=O)(=O)c2ccc(F)cc2)cc1 (stereo not given)	i	i	?	-9%	3%	i
COc1ccc(S(=O)(=O)Nc2ccccc2OC)cc1NC(=O)CC1CC2CCC1C2 (stereo not given)	21µM*	i	-9%	-11%	-12%	i
CC(C)C[C@@H](CN1CCC[C@@H]1CN1C(=S)NC[C@@H]1Cc1ccc(O)cc1)N1C[C@H](Cc2ccc(O)cc2)N(CCc2ccccc2)C1=S	?	i	?	-23%	26µM*	28µM*
OCC1OC(n2nc3ccccc3n2)C(O)C(O)C1O (stereo not given)	i	i	-3%[9.24 µM]	4%	-13%	i
O=C1C2=C(NC(=S)NC2c2ccc(Cl)cc2)NC(c2ccc(Cl)cc2)N1c1ccc(Cl)cc1 (stereo not given)	?	16µM*	?	?	?	?
O=C(C1=C(c2ccccc2)C(=O)c2ccccc2C1=O)c1ccccc1	?	?	15µM*	?	?	nt
CCC1=C(c2ccc(C)cc2)S(=O)(=O)N=C1N1CCC(C(=O)NCCc2ccc(Cl)cc2)CC1	i	15µM*	nt	nt	nt	nt

Source: PubChem
